This is a sample that favours compounds with a hit; in the whole collection about 0.86% have one here.
CDC25B-CDK2 inh: primary biochemical HTRF screen for blockers of M-phase inducer phosphatase 2 binding to CDK2/cyclin A; HTRF CDC25B-CDK2/CyclinA binding, anti-His/anti-Flag; hits give high values; z-score (concentration not given with the values); 94,000 tested, 0.72% active; in the data active = z-score above about 3.2
TAR Tat displ: TAR RNA-Tat peptide displacers, HIV-1, primary screen, biochemical, FRET, FAM/TAMRA-labeled Tat. HIV-1 TAR RNA, Tat peptide displacement FRET; hits give high values. 100,000 tested, 0.6% active. z-score (no concentration beside the values); active = z-score of 3 or more in at least 2 runs
* marks the source's active call; other numbers are inactive results; · = no result given; ! = a repeat was not active.

SMILES	CDC25B-CDK2 inh	TAR Tat displ
CN(C)C(=O)c1ccc2c(c1)ncn2CCNC(=O)NC1CCCC1	·	-0.75
CCc1c(C)nc2nc(-c3ccco3)[nH]n2c1=O	-0.34	-0.83
O=C(CSc1ccsc1[N+](=O)[O-])NC1CCCC1	-0.96	-0.7
O=C(Cn1cc(C(=O)c2ccc(F)cc2)c(=O)c2cc3c(cc21)OCCO3)Nc1ccc(F)c(F)c1	-1.6	-0.83
COc1ccc(OC)c2c(C)cc(N3CCN(S(=O)(=O)c4ccc(C)cc4)CC3)nc12	-0.03	7.8*
Cc1ccc(C(=O)NC(N=C=S)C(Cl)Cl)cc1 (centres undefined)	0.8	·
CN(C)[C@@H]1C(=O)C(C(=O)NCN2CCCC2)=C(O)[C@@]2(O)C(=O)C3=C(O)c4c(O)cccc4[C@@](C)(O)C3CC12 (some centres undefined)	·	14*
C[C@@H]1C[C@H]2O[C@@H]2/C=C\C=C\C(=O)Cc2c(Cl)c(O)cc(O)c2C(=O)O1	·	5*
O=C1c2ccccc2-c2onc3c(N4CCCC4)cc(NCCO)c1c23	-1.1	-5.9
Cc1cc(C)c(S(=O)(=O)Nc2cc3c(cc2C)n(C)c(=O)n3C)c(C)c1	·	0.42
CCOC(=O)C1CCN(c2cc(NCCOC)c3c4c(onc24)-c2ccccc2C3=O)CC1	-1.3	1.3
COCCNc1cc(N2CCN(C3CCCCC3)CC2)c2noc3c2c1C(=O)c1ccccc1-3	-0.67	8.1*
Cc1ccc(-c2nc3ccccc3o2)cc1NC(=O)COc1c(F)c(F)c(C(F)(F)F)c(F)c1F	-2.2	·
CCN1CCN(c2nnc(-n3cccc3CNc3ccccc3Br)s2)CC1	·	0.73
CCOC(=O)C1CCCN(c2cc(NCCO)c3c4c(onc24)-c2ccccc2C3=O)C1 (centres undefined)	0.97	8.8*
COC(=O)c1ccc(N2CSC3=C(C#N)C(c4cccs4)CC(=O)N3C2)cc1 (centres undefined)	-0.72	2.2
CCN(CC)CCNC(=O)c1ccc2c(=O)[nH]c3c(C(=O)NC(C)C)sc(=S)n3c2c1	·	6.4*
Cc1nnc2c(Nc3ccc(O)cc3)nc3ccccc3n12	-1.6	7.2*
Cc1cc(C)cc(NC(=O)CSc2nc(-c3ccc(Cl)cc3)nc3cc(=O)[nH]n23)c1	·	23*
CC1=NN(c2nc(-c3ccc(Br)cc3)cs2)C(=O)/C1=C\c1ccc2c(c1)OCO2	21*	·
Cc1ccc(C(=O)CSc2n[nH]c(-c3ccco3)n2)cc1C	-4.1	15*
CCOCCCNc1cc(N2CCC(C)CC2)c2noc3c2c1C(=O)c1ccccc1-3	-1.3	2.1
Cc1ccc(-n2nnc(S(=O)(=O)c3ccccc3)c2C)cc1	-1.8	2.6
O=C(Nc1ccc2snnc2c1)NC1CCCC1	2	1.5
COC(=O)c1c(NC(=O)c2ccccc2C(=O)O)sc2c1CCC2	0.85	1.8
SMILES	CDC25B-CDK2 inh	TAR Tat displ
CS(=O)(=O)Nc1nc2ccc(NC(=O)NCC3CCCO3)cc2s1 (centres undefined)	·	1.1
Cc1ccc2c(CC(=O)Nc3sc4c(c3C(=O)NCc3ccco3)CCC4)coc2c1	-1.1	-0.91
COC(=O)c1cscc1OC(=O)c1ccc(C(F)(F)F)cc1	17*	·
CC1=C(C(=O)N2CCC(C)CC2)C2(CCN(S(=O)(=O)c3cccs3)CC2)OC1=O	·	-0.72
CC1CC(=O)Nc2cc(S(=O)(=O)Nc3cccc(Cl)c3)ccc2S1 (centres undefined)	·	1.4
CCCCNC(=O)C1CCC(CNc2c(N3CCCC3)c(=O)c2=O)CC1 (centres undefined)	-0.64	1.2
CCCNC(=O)c1cc([N+](=O)[O-])cc2c1-c1ccc([N+](=O)[O-])cc1C2=O	16*	·
COc1ccc(NC(=O)CSc2nc(-c3cccs3)nc3cc(=O)[nH]n23)cc1	·	14*
Cc1cc2c(cc3n2CC(C)(C(=O)NC2CCCCC2)N(C(C)C)C3=O)o1 (centres undefined)	·	7.2*
O=C1CC(CSc2nccc(-c3cccnc3)n2)=NN1c1ccc(Cl)cc1	-0.37	·
C=CCSc1nc(=O)c2c(n1C)NC(=O)CC2c1ccc(C(=O)OC)cc1 (centres undefined)	-1.5	0.86
CCOc1cc(-c2ccc(C)cc2)nc2ccc(C(=O)O)cc12	-0.68	-0.18
Cc1nc2cc(NCc3ccco3)ccc2n1C	16*	-0.08
O=C1c2ccccc2C(=O)C1(Nc1ccccc1Cl)c1ccccc1	·	0.23
Cc1ccc(C(=O)Nc2ccc(S(=O)(=O)Nc3onc(C)c3C)cc2)o1	-1.1	·
NS(=O)(=O)c1ccc(NC(=O)CCN2C(=O)S/C(=C\c3ccc(Cl)cc3)C2=O)cc1	1.3	·
CCCNC(=O)NC1COc2ccccc2C1 (centres undefined)	·	1.1
COCCNc1ncnc2sc(C(=O)O)c(C)c12	·	2.5
O=C(NC1CCCCC1)[C@H](Cc1ccccc1)N1Cc2ccccc2C1=O	-1.1	-1.2
CC1=NN(C(=O)c2csc3c2CCCC3)C(O)(C(F)(F)F)C1 (centres undefined)	-2.1	·
Cc1ccc(C2CC(=O)N3CN(CCc4ccccc4)CSC3=C2C#N)cc1 (centres undefined)	2.7	-0.62
COc1ccc(C2CC(=O)N3CN(c4ccccc4)CSC3=C2C#N)c(OC)c1 (centres undefined)	5.2*	-1.4
Cc1ccc(CSc2nc3c(c(=O)[nH]2)C(c2cc(F)cc(F)c2)CC(=O)N3)cc1 (centres undefined)	-0.96	0.4
CCSCCOC(=O)C1=C(C)NC2=C(C(=O)CCC2)C1c1ccc(OC)c(OC)c1 (centres undefined)	-2.4	-0.34
N[C@@H](Cc1ccc(O)c(O)c1)C(=O)O	0.41	24*
SMILES	CDC25B-CDK2 inh	TAR Tat displ
CC(C)(C)n1nc2c(c1NC(=O)c1ccc(C(=O)c3ccccc3)cc1)CSC2	-0.55	·
Cc1nc2cc(NCc3ccncc3)ccc2n1C	14*	-0.77
COc1cc(C2NC(=O)c3c(sc4c3CCN(C)C4)N2)ccc1O (centres undefined)	-0.03	-8.1
COc1ccc(N2CSC3=C(C#N)C(c4c(OC)ccc5ccccc45)CC(=O)N3C2)cc1 (centres undefined)	6.4*	-2
O=C1CCCc2cc(S(=O)(=O)Nc3ccc(F)c(F)c3)ccc2N1	·	-0.15
Cc1ccc(-c2nc3ccc(N)cc3[nH]2)cc1	-2	-7.6
O=C(CSc1nc2c(c(=O)[nH]1)CCCC2)Nc1ccccc1Cl	-1.7	0.06
CN1CCN(c2cc(N3CCCCC3)c3c4c(onc24)-c2ccccc2C3=O)CC1	5.6*	-6
COc1ccc(-c2cc(=O)c3c(O)cc(O)cc3o2)cc1	·	1.7
Cc1ccc(Nc2nc(-c3ccc(O)c(O)c3)cs2)nc1	-1.1	16*
CCOc1ccc(N2CSC3=C(C#N)C(c4ccc(C)o4)CC(=O)N3C2)cc1 (centres undefined)	3.4*	0.86
COc1ccc(OCC(=O)N/N=C2\CCSC2)cc1	-0.78	·
NC(=O)c1cc(S(=O)(=O)N2CCN(C3CCCC3)CC2)cs1	·	2
Cc1ccc(S(=O)(=O)c2nc(S(C)(=O)=O)sc2N2CCN(Cc3ccccc3)CC2)cc1	0.53	1
CC1CCN(c2cc(NC(C)C)c3c4c(onc24)-c2ccccc2C3=O)CC1	-0.91	2.3
Cc1ccc(-c2cc(C(=O)O)c3c(-c4ccccc4)[nH]nc3n2)cc1	·	0.86
O=C(Cn1nc2c(cc1=O)CCCC2)Nc1ccc(Cl)cc1	·	1.3
O=c1ccc(-c2ccc(S(=O)(=O)Nc3ccc(Cl)cc3F)o2)n[nH]1	·	2.1
Cc1cccn2c(=O)c3cc(C(=O)Nc4ccc(S(N)(=O)=O)cc4)n(C)c3nc12	·	43*
c1ccc(CC2CCN(c3c4c(nc5ncnn35)CCC4)CC2)cc1	·	0.7

Assay outcomes: PubChem, Center for Chemical Genomics, University of Michigan
